Source: PubChem BioAssay
Several values for one entry are separate records, joined by “and”; a condition that tells them apart may be missing. Identical values can stand only once. Activity calls are given as the source filed them.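 Rule for the calls, unless noted: active = normalized viability below 100% at a tested concentration; inactive = the rest.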

Key:
[1] = stimulators of nuclear beta-catenin in C2C12, primary screen, imaging, WNT3A-conditioned medium, mouse C2C12, NPC library (AID 1117326; in the data active = nuclear beta-catenin stimulation mostly above about 4.2%, no sharp cut-off; inactive = mostly below about 10%); conditions: stronger effect = higher value
[2] = stimulators of insulin release from INS-1E, primary screen, cell-based, 5 mM glucose, NPC library (AID 1117329;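 active = compound raises insulin release from rat beta cells at 5 mM glucose, no numeric limit stated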); conditions: rat INS-1E insulin secretion, at 10 µM, stronger effect = higher value
[3] = growth inhibition of GSK3B-pretreated HCT116 cells – cell-based, CellTiter-Glo, 0.2 to 20 µM (AID 1117336;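 active = compounds lowering colon cancer cell viability after pretreatment blocking the GSK3B kinase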); conditions: HCT116 viability after GSK3B inhibitor, at 20 µM, stronger effect = higher value
[4] = inhibition of endothelial tube formation, primary screen, imaging, VEGF stimulated, CD31 staining, tube area, NPC library (AID 1117340;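 active = compound that reduces growth-factor-driven endothelial tube area in a mixed cell culture, no cutoff stated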); conditions: VEGF-stimulated ADSC/ECFC co-culture, at 10 µM, stronger effect = higher value
[5] = glucagon-like peptide 1 release enhancers, primary assay, NCI-H716 cell line, NPC library (AID 1117341;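 active = compound raises GLP1 secretion from the human gut endocrine cells, with no numeric limit stated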); conditions: NCI-H716 cells, at 10 µM, stronger effect = higher value
[6] = HCT116 colon cancer cell growth inhibition, primary screen, CellTiter-Glo luminescence, NPC library (AID 1117342;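 active = compounds that lower survival of HCT116 colon cancer cells in the luminescence readout, no numeric limit stated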); conditions: at 20 µM (top of the series)
[7] = CellTiter-Glo luminescent readout of SW480 viability loss, NPC library primary (AID 1117343;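 active = compounds that lower viability of the colon cancer cells in the luminescence readout, with no numeric limit stated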); conditions: CellTiter-Glo luminescence; at 20 µM (top of the series)
[8] = decreased DLD-1 cellular survival, CellTiter-Glo luminescent readout, NPC compound collection, primary HTS (AID 1117346;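 active = compounds that lower survival of DLD-1 colon cancer cells in the luminescence readout, no cutoff given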); conditions: DLD-1 viability, CellTiter-Glo luminescence; at 20 µM (top of the series)
[9] = biological target: 6-phosphogluconate dehydrogenase, decarboxylating (Homo sapiens) (UniProt P52209); test: 6PGD enzyme inhibitors, primary screen, biochemical, human, recombinant enzyme, NADPH absorbance (AID 1159550;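 active = at least 20% inhibition of 6-phosphogluconate dehydrogenase activity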); conditions: recombinant 6PGD, NADPH absorbance 341 nm; at 10 µM; stronger effect = higher value
Sequence of 6-phosphogluconate dehydrogenase, decarboxylating (Homo sapiens) (P52209 whole entry, looked up): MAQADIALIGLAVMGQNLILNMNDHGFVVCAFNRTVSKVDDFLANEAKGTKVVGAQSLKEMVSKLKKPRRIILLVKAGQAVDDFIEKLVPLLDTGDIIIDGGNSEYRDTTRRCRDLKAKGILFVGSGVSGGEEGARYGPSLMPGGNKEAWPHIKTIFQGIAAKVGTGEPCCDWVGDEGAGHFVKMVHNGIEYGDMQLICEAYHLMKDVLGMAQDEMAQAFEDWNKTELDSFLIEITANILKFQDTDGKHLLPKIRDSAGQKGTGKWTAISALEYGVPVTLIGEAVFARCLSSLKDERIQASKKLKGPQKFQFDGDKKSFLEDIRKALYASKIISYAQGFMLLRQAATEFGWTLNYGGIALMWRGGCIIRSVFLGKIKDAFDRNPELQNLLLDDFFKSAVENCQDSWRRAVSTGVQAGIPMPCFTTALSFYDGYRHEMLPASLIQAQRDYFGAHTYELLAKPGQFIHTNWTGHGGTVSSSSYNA

[10] = modulation of C. elegans fzo-1 (AID 1259413; call rule not given here;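 note: fzo-1 mutant C. elegans worms in liquid wells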); conditions: C. elegans fzo-1 modulator screen, mean read-out; stronger effect = higher value
[11] = differential killing of epithelial or mesenchymal cells, primary screen, imaging, PC-3E GFP, TEM4-18 mCherry, co-culture (AID 1345086;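 active = compounds killing one labelled cell type while sparing the other, by normalised counts and ratio limits, not self-fluorescent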;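 for all read-outs here: cells exposed to compound for 72 h before imaging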;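 for red/green cell ratio (normalised): normalised mesenchymal count divided by normalised epithelial count so high means epithelial killing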); conditions: imaging cell counts, at 1 µM; for red/green cell ratio (normalised): actives lie on both sides, counts scaled to control wells, 1 = unselective
[12] = survival rescue of mitochondrial mutant cells in low glucose, primary screen, MELAS cybrids, Rieske KO mouse fibroblasts, CellTiter-Glo (AID 1508586;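 active = mean z-score across replicates of 1.96 or higher in either the MELAS or the Rieske mutant cell line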;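 note: z relative to plate mean and SD of compound and empty wells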)
[13] = biological target: NAD(+) hydrolase SARM1 (Homo sapiens) (UniProt Q6SZW1); test: SARM1 TIR NADase inhibitors, cell lysate, NAD-Glo luminescence (AID 1508614;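 active = compound whose remaining NAD level is above about 45 nM, limit read from the data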;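 note: higher remaining NAD means stronger inhibition of SARM1 NADase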); conditions: SAM-TIR HEK293T lysate NADase, at 1 µM, stronger effect = higher value
Sequence of NAD(+) hydrolase SARM1 (Homo sapiens) (Q6SZW1 whole entry, looked up, the tested form may be a part): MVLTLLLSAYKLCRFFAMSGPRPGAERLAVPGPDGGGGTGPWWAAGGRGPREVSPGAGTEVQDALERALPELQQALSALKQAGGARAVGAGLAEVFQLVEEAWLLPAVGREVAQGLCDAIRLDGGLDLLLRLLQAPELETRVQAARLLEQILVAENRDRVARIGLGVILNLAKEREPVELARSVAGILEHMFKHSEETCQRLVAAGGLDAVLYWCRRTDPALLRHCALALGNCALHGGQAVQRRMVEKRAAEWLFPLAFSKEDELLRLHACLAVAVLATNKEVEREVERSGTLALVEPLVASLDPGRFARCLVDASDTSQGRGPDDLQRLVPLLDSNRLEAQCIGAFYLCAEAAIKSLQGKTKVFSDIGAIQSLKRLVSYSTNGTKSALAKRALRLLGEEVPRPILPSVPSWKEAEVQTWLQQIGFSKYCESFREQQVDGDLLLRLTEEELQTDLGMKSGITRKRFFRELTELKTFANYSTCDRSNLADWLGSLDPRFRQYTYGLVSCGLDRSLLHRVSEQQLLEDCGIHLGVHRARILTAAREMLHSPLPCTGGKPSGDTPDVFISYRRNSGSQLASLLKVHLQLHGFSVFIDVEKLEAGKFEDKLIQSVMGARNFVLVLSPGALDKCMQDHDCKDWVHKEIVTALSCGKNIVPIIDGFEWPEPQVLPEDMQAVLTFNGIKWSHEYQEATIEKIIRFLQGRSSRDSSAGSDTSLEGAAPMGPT

[14] = biological target: Mitogen-activated protein kinase 7 (Homo sapiens) (UniProt Q13164); test: ERK5 transactivation activators in reporter cells, primary screen, cell-based, HTS (AID 1508626;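 active = luciferase signal above three times the same-plate solvent-only control wells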;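 note: luciferase driven by Gal4-ERK5 fusion binding five Gal4 sites before minimal TATA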); conditions: HeLa Gal4-ERK5 transactivation, 18 h, at 5 µM, stronger effect = higher value
Sequence of Mitogen-activated protein kinase 7 (Homo sapiens) (Q13164 whole entry, looked up, the tested form may be a part): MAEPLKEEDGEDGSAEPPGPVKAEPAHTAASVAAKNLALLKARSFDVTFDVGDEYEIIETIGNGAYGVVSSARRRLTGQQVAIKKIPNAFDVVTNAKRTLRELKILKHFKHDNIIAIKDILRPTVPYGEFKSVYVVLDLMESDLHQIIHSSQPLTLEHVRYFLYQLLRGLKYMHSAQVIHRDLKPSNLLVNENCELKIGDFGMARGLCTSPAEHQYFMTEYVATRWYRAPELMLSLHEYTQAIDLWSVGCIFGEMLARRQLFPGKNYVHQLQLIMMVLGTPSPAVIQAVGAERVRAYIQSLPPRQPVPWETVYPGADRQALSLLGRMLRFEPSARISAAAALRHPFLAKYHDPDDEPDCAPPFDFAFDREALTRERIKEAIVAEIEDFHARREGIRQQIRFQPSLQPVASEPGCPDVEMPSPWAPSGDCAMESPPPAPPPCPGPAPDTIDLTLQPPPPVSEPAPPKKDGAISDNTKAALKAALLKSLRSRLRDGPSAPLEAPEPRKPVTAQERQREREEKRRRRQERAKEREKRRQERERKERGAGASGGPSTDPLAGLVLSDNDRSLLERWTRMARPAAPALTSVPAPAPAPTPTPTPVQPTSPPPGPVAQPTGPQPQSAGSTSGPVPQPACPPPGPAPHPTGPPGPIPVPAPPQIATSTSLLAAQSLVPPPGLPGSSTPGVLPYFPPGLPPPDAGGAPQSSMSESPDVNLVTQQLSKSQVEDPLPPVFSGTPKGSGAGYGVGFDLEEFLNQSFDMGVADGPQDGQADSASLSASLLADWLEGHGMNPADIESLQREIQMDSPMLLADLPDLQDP

F380Y = test: modulators of BK channel variants, profiling panel, selectivity assay, cell-based, U2OS BacMam, thallium flux, beta subunits (AID 1259406;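 active = thallium flux through the channel raised or lowered by more than 3 SD from vehicle-only wells, actives on both sides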;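 note: initial slope of Thallos dye fluorescence rise after thallium is added; log ratio against the mean of 0.3% DMSO vehicle wells on the same plate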); conditions: at 30 µM
F380Y/beta1 = test: as above; conditions: at 30 µM
F380Y/beta2Delta = test: as above; conditions: at 30 µM
[15] = sensitizers of A549 cells to miR-34 induction, primary screen, imaging, A549 dox-inducible miR-34, nuclei and caspase counts (AID 1347080;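 active = compounds whose cell count with miR-34 switched on is under 0.7 times the count with it off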); conditions: A549 miR-34 inducible, Hoechst nuclei count, 48 h
[16] = ovarian cancer cell viability with rucaparib, profiling panel, oncology-focused library, rucaparib conditional (AID 1508598); conditions: patient-derived ovarian cancer cells, CellTiter-Glo viability, 144 h, stronger effect = lower value
[17] = ICB984 medulloblastoma cell growth inhibition, synergistic combos for chromothripsis tumors, cisplatin or BGB combos (AID 1671451; call rule not given here;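 note: cells exposed for 96 hours before readout; 0% = vehicle DMSO and 100% = killing by high DMSO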); conditions: ICB984 medulloblastoma cells, drug combinations, stronger effect = higher value
[18] = measured here: epithelial PC-3E GFP cell survival
[19] = measured here: mesenchymal TEM4-18 mCherry cell survival
[20] = MELAS cybrid survival, CellTiter-Glo 48 h, stronger effect = higher value
[21] = Rieske KO mouse fibroblast survival, CellTiter-Glo 72 h
[22] = stronger effect = lower value, cell number ratio, induced over uninduced
[23] = measured here: relative caspase fold change +Dox/-Dox
[24] = measured here: total cells with miR-34 induction, stronger effect = lower value
[25] = measured here: total cells without miR-34 induction

NC(=O)c1cnccn1
0.91: normalised cell number [11, 18]
1.03: normalised cell number [11, 19]
inactive: nuclear beta-catenin stimulation ([1]; at 10 µM) -0.1% | insulin secretion stimulation [2] -1.9% | viability decrease [3] 0.65% | tube area decrease [4] 14.5% | GLP1 secretion stimulation [5] 3.1% | inhibition of viability [6] -20.7% | viability decrease (inhibition) [7] -1.8% | viability decrease (inhibition) [8] -1.9% | inhibition [9] -8.25% | mean signal [10] 263 | red/green cell ratio (normalised) [11] 1.13 | z-score [12, 20] -0.184 and 0.644 | remaining NAD [13] 10 nM | luciferase signal [14] 48 AU | log fold change Tl+ flux (F380Y) -0.0194 | log fold change Tl+ flux (F380Y/beta1) 0.0317
-1 and -0.0443: z-score [12, 21]
-0.7%: nuclear beta-catenin stimulation ([1]; stimulation, at 2 µM)
active: log fold change Tl+ flux (F380Y/beta2Delta) -0.0799

CCCCCCNC(=O)n1cc(F)c(=O)[nH]c1=O
inactive: insulin secretion stimulation [2] 0.3% | GLP1 secretion stimulation [5] -0.8% | inhibition of viability [6] 42% | viability decrease (inhibition) [8] 30.3% | inhibition [9] 1.06% | mean signal [10] 292 | red/green cell ratio (normalised) [11] 0.85 | fold change [15, 22] 1.09 and 1.08 | z-score [12, 20] -0.365 and -0.769 | viability ([16]; at 0.000305 µM, OCI-C5x cells, with rucaparib 10 µM, 100% = cells with rucaparib alone) 125% | viability ([16]; at 0.000305 µM, OCI-C5x cells, without rucaparib) 114% | viability ([16]; at 0.000305 µM, OCI-P5x cells, with rucaparib 20 µM, 100% = cells with rucaparib alone) 108% | viability ([16]; at 0.000305 µM, OCI-P5x cells, without rucaparib) 129% | viability ([16]; at 0.00122 µM, OCI-C5x cells, with rucaparib 10 µM, 100% = cells with rucaparib alone) 128% | viability ([16]; at 0.00122 µM, OCI-C5x cells, without rucaparib) 121% | viability ([16]; at 0.00122 µM, OCI-P5x cells, with rucaparib 20 µM, 100% = cells with rucaparib alone) 115% | viability ([16]; at 0.00122 µM, OCI-P5x cells, without rucaparib) 115% | viability ([16]; at 0.00488 µM, OCI-C5x cells, with rucaparib 10 µM, 100% = cells with rucaparib alone) 115% | viability ([16]; at 0.00488 µM, OCI-C5x cells, without rucaparib) 125% | viability ([16]; at 0.00488 µM, OCI-P5x cells, with rucaparib 20 µM, 100% = cells with rucaparib alone) 108% | viability ([16]; at 0.00488 µM, OCI-P5x cells, without rucaparib) 117% | viability ([16]; at 0.0195 µM, OCI-C5x cells, with rucaparib 10 µM, 100% = cells with rucaparib alone) 114% | viability ([16]; at 0.0195 µM, OCI-C5x cells, without rucaparib) 113% | viability ([16]; at 0.0195 µM, OCI-P5x cells, with rucaparib 20 µM, 100% = cells with rucaparib alone) 107% | viability ([16]; at 0.0195 µM, OCI-P5x cells, without rucaparib) 113% | viability ([16]; at 0.0781 µM, OCI-C5x cells, with rucaparib 10 µM, 100% = cells with rucaparib alone) 134% | viability ([16]; at 0.0781 µM, OCI-C5x cells, without rucaparib) 117% | viability ([16]; at 0.0781 µM, OCI-P5x cells, with rucaparib 20 µM, 100% = cells with rucaparib alone) 103% | viability ([16]; at 0.0781 µM, OCI-P5x cells, without rucaparib) 117% | viability ([16]; at 0.313 µM, OCI-C5x cells, with rucaparib 10 µM, 100% = cells with rucaparib alone) 133% | viability ([16]; at 0.313 µM, OCI-C5x cells, without rucaparib) 112% | viability ([16]; at 0.313 µM, OCI-P5x cells, with rucaparib 20 µM, 100% = cells with rucaparib alone) 101% | viability ([16]; at 0.313 µM, OCI-P5x cells, without rucaparib) 112% | viability ([16]; at 1.25 µM, OCI-C5x cells, with rucaparib 10 µM, 100% = cells with rucaparib alone) 129% | viability ([16]; at 1.25 µM, OCI-C5x cells, without rucaparib) 128% | viability ([16]; at 1.25 µM, OCI-P5x cells, without rucaparib) 104% | viability ([16]; at 5 µM, OCI-C5x cells, with rucaparib 10 µM, 100% = cells with rucaparib alone) 223% | viability ([16]; at 5 µM, OCI-C5x cells, without rucaparib) 172% | remaining NAD [13] 10 nM | luciferase signal [14] 32 AU | inhibition ([17]; at 0.5 µM) -42.7% and -3.92% | log fold change Tl+ flux (F380Y) -0.0314 | log fold change Tl+ flux (F380Y/beta1) -0.0124 | log fold change Tl+ flux (F380Y/beta2Delta) -0.0543
9.5%: nuclear beta-catenin stimulation ([1]; stimulation, at 2 µM)
0.88: normalised cell number [11, 18]
-14.5% and -8.95%: inhibition ([17]; measured here: 5 uM single agent, at 5 µM)
-50% and -4.83%: inhibition ([17]; cisplatin combo, at 0.5 µM)
-43.5% and -25.3%: inhibition ([17]; cisplatin combo, at 5 µM)
0.75: normalised cell number [11, 19]
0.677 and -3.1: z-score [12, 21]
3390 and 2360: cell count [15, 24]
-17.4% and -9.29%: inhibition ([17]; BGB IC20 combo, at 0.005 µM)
3110 and 2180: cell count [15, 25]
-22.5% and -2.82%: inhibition ([17]; BGB IC40 combo, at 0.005 µM)
active: nuclear beta-catenin stimulation ([1]; at 10 µM) 41.7% | viability decrease [3] 65.6% | tube area decrease [4] 68.7% | viability decrease (inhibition) [7] 83.7% | viability ([16]; at 1.25 µM, OCI-P5x cells, with rucaparib 20 µM, 100% = cells with rucaparib alone) 95.1% | viability ([16]; at 5 µM, OCI-P5x cells, with rucaparib 20 µM, 100% = cells with rucaparib alone) 76.9% | viability ([16]; at 5 µM, OCI-P5x cells, without rucaparib) 77.9%
1.38 and 0.815: fold change [15, 23]
-33.9% and 7.79%: inhibition ([17]; cisplatin combo, at 0.05 µM)
-29.3% and 7.79%: inhibition ([17]; BGB IC40 combo, at 0.05 µM)

Cc1onc(-c2c(Cl)cccc2Cl)c1C(=O)N[C@@H]1C(=O)N2[C@@H]1SC(C)(C)[C@@H]2C(=O)O
1.26: normalised cell number [11, 18]
10700 and 8620 and 13200: cell count [15, 25]
inactive: nuclear beta-catenin stimulation ([1]; at 10 µM) 1.5% | insulin secretion stimulation [2] 1.5% | viability decrease [3] -15.4% | tube area decrease [4] 1.6% | GLP1 secretion stimulation [5] 0% | inhibition of viability [6] -4.23% | viability decrease (inhibition) [7] 18.3% | viability decrease (inhibition) [8] -11.8% | inhibition [9] -8.13% | mean signal [10] 230 | red/green cell ratio (normalised) [11] 1.32 | fold change [15, 22] 0.978 and 0.899 and 0.89 | z-score [12, 20] 0.18 | remaining NAD [13] 10 nM | luciferase signal [14] 36 AU | log fold change Tl+ flux (F380Y) 0.01 | log fold change Tl+ flux (F380Y/beta1) -0.0941 | log fold change Tl+ flux (F380Y/beta2Delta) -0.00879
0.333 and 1.39 and 0.886: fold change [15, 23]
0.0231: z-score [12, 21]
1.67: normalised cell number [11, 19]
1.3%: nuclear beta-catenin stimulation ([1]; stimulation, at 2 µM)
10400 and 7750 and 11800: cell count [15, 24]
